# Experimental data taken from publication PMC7862700, “An all-to-all approach to the identification of sequence-specific readers for epigenetic DNA modifications on cytosine”.
# Columns and labels:
# Experiment in all cases: DAPPL (digital affinity profiling via proximity ligation, sequencing); 10 mM Tris-HCl pH 7.5, 50 mM NaCl, 1 mM DTT, 4% glycerol, room temperature, 30 min; GST-TFs on glutathione beads, 16-mer random dsDNA library, 0.1% formaldehyde crosslink after washing; high values mean tight binding
# Details in all cases: protein: recombinant; tags: N-terminal GST; dsDNA, one strand shown
# FLI1 = biological target: T1, FLI1 (Homo sapiens, UniProt Q01543 1-452)
# T1 sequence: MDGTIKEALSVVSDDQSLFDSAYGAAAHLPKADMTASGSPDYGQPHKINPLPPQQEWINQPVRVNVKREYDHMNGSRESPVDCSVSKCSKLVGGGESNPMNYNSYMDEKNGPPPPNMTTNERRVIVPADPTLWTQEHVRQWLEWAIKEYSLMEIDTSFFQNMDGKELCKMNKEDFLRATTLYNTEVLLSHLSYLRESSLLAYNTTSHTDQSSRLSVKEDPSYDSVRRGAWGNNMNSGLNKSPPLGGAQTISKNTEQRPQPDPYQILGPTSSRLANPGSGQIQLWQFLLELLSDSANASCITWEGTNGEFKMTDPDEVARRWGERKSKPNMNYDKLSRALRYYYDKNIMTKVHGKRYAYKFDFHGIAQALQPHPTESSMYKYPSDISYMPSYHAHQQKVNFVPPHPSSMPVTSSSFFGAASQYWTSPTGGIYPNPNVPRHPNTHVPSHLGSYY
# Outline: (§1)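 GST fusions of human transcription factors were expressed in yeast and captured with glutathione beads. Once given DNA barcodes and pooled alongside a tag-only sample, they were incubated for 30 min at room temperature with 200 nmole of a random double-stranded 16-mer DNA library in Tris/NaCl/DTT/glycerol buffer, then washed, crosslinked (0.1% formaldehyde), proximity-ligated, PCR-amplified and sequenced on an Illumina NextSeq500. The binding signal of each hexamer is its read frequency for a factor divided by its frequency for the tag-only sample.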
# ELK1 = biological target: T2, ELK1 (Homo sapiens, UniProt P19419 1-428)
# T2 sequence: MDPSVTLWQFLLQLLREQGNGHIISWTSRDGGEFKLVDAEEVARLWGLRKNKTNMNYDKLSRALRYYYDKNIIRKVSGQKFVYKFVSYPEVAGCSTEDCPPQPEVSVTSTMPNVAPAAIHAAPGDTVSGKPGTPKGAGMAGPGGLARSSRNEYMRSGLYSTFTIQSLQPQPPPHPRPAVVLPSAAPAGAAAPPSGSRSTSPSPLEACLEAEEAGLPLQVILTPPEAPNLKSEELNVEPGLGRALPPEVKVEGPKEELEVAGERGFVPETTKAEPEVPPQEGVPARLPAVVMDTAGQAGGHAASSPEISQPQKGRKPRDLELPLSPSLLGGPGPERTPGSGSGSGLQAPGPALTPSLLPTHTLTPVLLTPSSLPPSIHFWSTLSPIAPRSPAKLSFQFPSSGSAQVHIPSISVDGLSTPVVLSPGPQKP
# Outline: as §1
# GABPA = biological target: T3, GABPA (Homo sapiens, UniProt Q06546 1-454)
# T3 sequence: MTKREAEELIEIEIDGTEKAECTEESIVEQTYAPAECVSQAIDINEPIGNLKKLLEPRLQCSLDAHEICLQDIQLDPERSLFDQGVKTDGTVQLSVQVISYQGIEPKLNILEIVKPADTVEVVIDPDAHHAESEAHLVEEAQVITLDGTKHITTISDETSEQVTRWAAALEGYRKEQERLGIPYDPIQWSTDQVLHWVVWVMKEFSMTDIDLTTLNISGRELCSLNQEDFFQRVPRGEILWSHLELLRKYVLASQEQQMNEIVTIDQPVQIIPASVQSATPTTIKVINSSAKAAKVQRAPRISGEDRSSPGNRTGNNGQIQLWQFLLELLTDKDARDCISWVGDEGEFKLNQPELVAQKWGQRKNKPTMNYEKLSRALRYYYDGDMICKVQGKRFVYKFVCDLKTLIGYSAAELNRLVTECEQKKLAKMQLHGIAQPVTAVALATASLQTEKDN
# Outline: as §1
# ERG = biological target: T4, ERG (Homo sapiens, UniProt P11308 1-479)
# T4 sequence: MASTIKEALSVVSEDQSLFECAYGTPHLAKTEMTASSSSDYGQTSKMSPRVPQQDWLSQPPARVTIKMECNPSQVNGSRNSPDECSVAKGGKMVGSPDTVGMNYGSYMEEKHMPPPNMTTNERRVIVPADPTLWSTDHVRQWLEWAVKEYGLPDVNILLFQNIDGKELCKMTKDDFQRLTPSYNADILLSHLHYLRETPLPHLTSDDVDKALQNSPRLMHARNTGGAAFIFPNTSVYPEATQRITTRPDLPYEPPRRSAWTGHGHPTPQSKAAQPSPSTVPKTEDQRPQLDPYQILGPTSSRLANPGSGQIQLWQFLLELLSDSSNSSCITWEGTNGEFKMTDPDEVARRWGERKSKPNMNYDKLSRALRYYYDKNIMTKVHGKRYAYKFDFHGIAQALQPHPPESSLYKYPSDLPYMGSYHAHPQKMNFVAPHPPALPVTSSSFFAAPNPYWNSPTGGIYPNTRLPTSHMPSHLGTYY
# Outline: as §1
# ELF1 = ELF1 (Homo sapiens, UniProt P32519 1-619)
# Outline: as §1
# EHF = biological target: T5, EHF (Homo sapiens, UniProt Q9NZC4 1-300)
# T5 sequence: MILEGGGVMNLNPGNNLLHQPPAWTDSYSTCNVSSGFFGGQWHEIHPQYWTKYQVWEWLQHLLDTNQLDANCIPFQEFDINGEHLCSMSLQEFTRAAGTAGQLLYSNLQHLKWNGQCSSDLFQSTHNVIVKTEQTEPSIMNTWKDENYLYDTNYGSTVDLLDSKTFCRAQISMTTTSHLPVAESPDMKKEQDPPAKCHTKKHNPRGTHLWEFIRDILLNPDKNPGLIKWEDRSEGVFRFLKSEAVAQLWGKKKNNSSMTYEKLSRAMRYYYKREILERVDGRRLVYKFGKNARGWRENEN
# Outline: as §1
# SPI1 = SPI1 (Homo sapiens, UniProt P17947 1-270)
# Outline: as §1
# SPIB = SPIB (Homo sapiens, UniProt Q01892 1-262)
# Outline: as §1
# ELK3 = biological target: T6, ELK3 (Homo sapiens, UniProt P41970 1-407)
# T6 sequence: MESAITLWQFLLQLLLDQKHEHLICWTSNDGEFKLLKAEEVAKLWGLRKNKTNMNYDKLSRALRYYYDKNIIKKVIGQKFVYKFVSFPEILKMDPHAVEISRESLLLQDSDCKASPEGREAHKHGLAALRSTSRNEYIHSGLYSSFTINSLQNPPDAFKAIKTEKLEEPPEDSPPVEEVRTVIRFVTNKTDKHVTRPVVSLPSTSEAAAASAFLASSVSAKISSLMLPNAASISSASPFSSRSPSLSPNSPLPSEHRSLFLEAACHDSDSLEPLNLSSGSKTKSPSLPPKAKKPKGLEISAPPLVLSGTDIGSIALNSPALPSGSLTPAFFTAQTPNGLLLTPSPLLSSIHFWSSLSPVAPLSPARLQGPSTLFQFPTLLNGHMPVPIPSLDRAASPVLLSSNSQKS
# Outline: as §1
# Chain of ELF1 (P32519 whole entry): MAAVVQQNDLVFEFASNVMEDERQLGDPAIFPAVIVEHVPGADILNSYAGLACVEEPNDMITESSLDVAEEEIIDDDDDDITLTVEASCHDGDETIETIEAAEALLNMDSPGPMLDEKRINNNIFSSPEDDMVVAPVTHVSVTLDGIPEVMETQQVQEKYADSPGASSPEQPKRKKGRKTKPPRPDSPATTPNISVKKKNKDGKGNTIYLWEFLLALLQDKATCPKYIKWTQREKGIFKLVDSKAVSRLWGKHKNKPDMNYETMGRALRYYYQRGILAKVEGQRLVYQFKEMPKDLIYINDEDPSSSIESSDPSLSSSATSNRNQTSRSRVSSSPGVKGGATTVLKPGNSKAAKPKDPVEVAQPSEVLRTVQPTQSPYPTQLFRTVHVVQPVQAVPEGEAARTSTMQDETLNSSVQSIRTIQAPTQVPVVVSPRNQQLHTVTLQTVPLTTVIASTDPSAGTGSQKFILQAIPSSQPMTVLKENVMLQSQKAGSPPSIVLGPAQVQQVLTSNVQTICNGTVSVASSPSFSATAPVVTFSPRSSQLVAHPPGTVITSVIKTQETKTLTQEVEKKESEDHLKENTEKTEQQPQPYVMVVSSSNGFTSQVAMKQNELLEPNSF
# Chain of SPIB (Q01892 whole entry): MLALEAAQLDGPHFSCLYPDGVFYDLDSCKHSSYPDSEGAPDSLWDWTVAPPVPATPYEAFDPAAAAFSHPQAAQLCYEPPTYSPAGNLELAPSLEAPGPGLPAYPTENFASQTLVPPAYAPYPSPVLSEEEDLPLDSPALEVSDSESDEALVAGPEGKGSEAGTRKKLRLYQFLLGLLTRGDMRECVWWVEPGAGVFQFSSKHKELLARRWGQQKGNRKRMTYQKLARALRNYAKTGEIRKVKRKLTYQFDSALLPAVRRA
sequence,measurement,setting,value
TGGTTT,binding signal,FLI1,"1.6 fold enrichment (6-mer frequency, TF over GST control)"
same,binding signal,ELK1,"1.44 fold enrichment (6-mer frequency, TF over GST control)"
same,binding signal,GABPA,"1.55 fold enrichment (6-mer frequency, TF over GST control)"
same,binding signal,ERG,"1.51 fold enrichment (6-mer frequency, TF over GST control)"
same,binding signal,ELF1,"1.58 fold enrichment (6-mer frequency, TF over GST control)"
same,binding signal,EHF,"1.48 fold enrichment (6-mer frequency, TF over GST control)"
same,binding signal,SPI1,"1.66 fold enrichment (6-mer frequency, TF over GST control)"
same,binding signal,SPIB,"1.43 fold enrichment (6-mer frequency, TF over GST control)"
same,binding signal,ELK3,"1.6 fold enrichment (6-mer frequency, TF over GST control)"
